# In the supplement of paper PMC3334620:
# The full ranking holds about 33,000 sequences; the median of “E-score (-0.5 to 0.5)” is about -0.036, and the highest 2% start at about 0.37. For the sample, the highest values were picked, then their nearest neighbours and some sequences at random.
# Target: T1, Yer064c (UniProt P40041)
# T1 sequence: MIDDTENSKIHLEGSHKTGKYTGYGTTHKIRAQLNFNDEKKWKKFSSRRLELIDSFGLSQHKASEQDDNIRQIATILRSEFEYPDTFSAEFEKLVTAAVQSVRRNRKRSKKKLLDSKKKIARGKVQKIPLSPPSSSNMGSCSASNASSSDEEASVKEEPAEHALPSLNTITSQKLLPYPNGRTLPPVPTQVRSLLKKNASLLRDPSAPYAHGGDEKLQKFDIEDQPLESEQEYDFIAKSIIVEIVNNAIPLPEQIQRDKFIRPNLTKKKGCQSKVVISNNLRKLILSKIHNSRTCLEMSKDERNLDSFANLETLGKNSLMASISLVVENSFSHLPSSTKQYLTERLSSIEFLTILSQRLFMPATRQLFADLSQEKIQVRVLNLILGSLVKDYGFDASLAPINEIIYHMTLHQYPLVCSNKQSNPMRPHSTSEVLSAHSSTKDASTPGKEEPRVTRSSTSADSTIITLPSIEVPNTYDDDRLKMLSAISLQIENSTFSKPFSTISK
# Experiment: PBM E-score (8-mer binding enrichment) (E-score (-0.5 to 0.5)); higher = stronger / more preferred TF binding
# Settings: protein concentration: 200 nM; construct: GST-full length
# Description: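 Universal 'all 10-mer' protein binding microarrays (Agilent AMADID 015681) probed with GST-tagged S. cerevisiae TFs (full-length or DBD) made by in vitro transcription/translation (PURExpress), about 100-200 nM. Bound TF was detected with fluorescent anti-GST. Each ungapped 8-mer (which stands for itself and its reverse complement) is scored by the PBM enrichment score (E-score), a modified Wilcoxon-Mann-Whitney statistic from -0.5 to +0.5, computed with the Universal PBM Analysis Suite. Scale: above 0.35 generally sequence-specific binding.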
row,Sequence,PBM E-score
1,ATCAGAAC,0.127
2,GACTGGGC,0.0848
3,AAGATTCA,0.37
4,AACTCATA,0.275
5,CGAAGTCC,0.0182
6,TGAAGTCA,0.445
7,AATTGACG,-0.178
8,TCAGTCAA,0.348
9,AGTCAACC,0.442
10,CAATCAGG,0.218
11,ATGAGCCA,0.396
12,GAGACTGA,0.28
13,ATGGAGTC,0.398
14,CGTCATCA,-0.004
15,AAGCACTG,0.0399
16,CTACTTTC,0.0258
17,AGGGAGTC,0.44
18,ACCGCTCT,-0.114
19,GTACCGAC,-0.057
20,CCGCTAGC,-0.334
21,AAGTGACG,0.0587
22,AAGACTCA,0.48
23,GTGGGTTA,0.103
24,GTGAATGA,0.14
25,CGAGACAC,0.13

row,Sequence,PBM E-score
1,GAGAATCC,-0.141
2,CCAGAGGA,0.00907
3,ACTAGTCC,0.164
4,CCGTCATA,0.0861
5,ACCGAGTA,-0.0874
6,CTGATTCA,0.45
7,GAAGATCA,0.02
8,AGGTGAGC,-0.00638
9,CAAAATCC,0.087
10,CTCAAGGC,0.104
11,CCAGAGTA,-0.0992
12,CGCGTTCA,0.0376
13,GACGAGTC,0.408
14,CATCACTA,0.0474
15,CCATCCCA,0.0189
16,AAACCGGC,-0.0714
17,CCCAAGCC,-0.171
18,AAGACTAA,0.442
19,AGTTAGCC,0.127
20,ACAAGTCT,0.0793
21,ACGACTGG,0.148
22,CACGACGC,-0.163
23,GGCAACTA,-0.0239
24,CCAACAAA,-0.069
25,CTTACTCC,0.128

row,Sequence,PBM E-score
1,GGCTATCA,-0.11
2,GTGACTGA,0.447
3,GACTAAAA,0.429
4,ACTCCAAT,0.238
5,GGTGATGA,0.191
6,AACTATAA,0.0773
7,GGTCGTAC,-0.205
8,GGAGATCC,-0.237
9,CCATAAAG,-0.178
10,CCCGAGGG,-0.0969
11,ATCACAGG,0.166
12,CCGTATGC,-0.167
13,CTTACTAC,-0.0948
14,AGAGTACA,0.171
15,GTCTATCA,0.0174
16,TACTATCA,0.0134
17,CGGGGCAG,-0.052
18,AAGTCTCA,0.239
19,TAGTCACA,0.478
20,CATTTTGC,-0.0161
21,ACAATGCT,-0.0617
22,CCGACTAC,0.325
23,AACGCACA,-0.185
24,GGTCAAGA,-0.0401
25,ACTAACCG,0.163

row,Sequence,PBM E-score
1,GCAATGCC,-0.31
2,ATATTGGC,-0.228
3,AAAGTCGT,0.258
4,ACCTGGAG,0.0449
5,AAGTCAAG,0.283
6,ACCCTATG,0.155
7,CGTGGAGC,-0.124
8,ATAGTCCC,0.148
9,ACTCAATG,0.302
10,CGTCTTAC,-0.141
11,CGAGTCAA,0.444
12,AGTCATAA,0.476
13,CCGTCATC,-0.098
14,ACCAGTCA,0.369
15,ATTAATCA,0.441
16,CGGGAGAA,-0.141
17,ACATAGTG,0.0787
18,ATACCCGA,-0.0409
19,ACCTCCTA,-0.134
20,AGTACTCC,0.171
21,CAATCCGG,-0.0586
22,GGTCACTA,-0.234
